# Data reported in PubChem BioAssay AID588335 (The Scripps Research Institute Molecular Screening Center, 2011).
# The whole screen tested about 360,000 compounds, of which about 4,500 (1.2%) were called active. This excerpt belongs to a sample that is enriched for actives. Values without a mark were called inactive. Cut-off read from the data, not from the text of the source: active = inhibition above about 30%; inactive = the rest.
# Assay: GDH-TPI coupling enzyme inhibitors, primary screen, artefact control for M. tuberculosis FBA inhibitor project, biochemical, absorbance, full deck (AID 588335);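 note: 0% = DMSO wells and 100% = wells lacking the enzyme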
# Settings: GDH-TPI coupled enzyme counterscreen, NADH absorbance; at 4.8 µM; stronger effect = higher value
row,SMILES,inhibition
1,O=C(NCCN1C(=O)S/C(=C\c2cccnc2)C1=O)c1cccc(OC(F)F)c1,8.86%
2,O=C(CNC(=O)c1ccc(Br)o1)NCC1CCCO1 (stereo not drawn),-4.74%
3,O=C(NCCCN1CCCCCC1)c1ccc(N2CCCC2=O)cc1,3.81%
4,Cc1cc(C)nc(NS(=O)(=O)c2ccc(N/C=C\C(=O)c3cccs3)cc2)n1,10.6%
5,CN(C)S(=O)(=O)c1cccc(NC(=O)COC(=O)c2cc(=O)[nH]c(=O)[nH]2)c1,-1.24%
6,CCOC(=O)C1CCN(S(=O)(=O)c2ccc3c(c2)N(C)C(=O)CC(=O)N3C)CC1,6.72%
7,CCOC(=O)c1sc(NC(=O)C(CC)Sc2nccn2C)nc1C (stereo not drawn),10.2%
8,NC(=S)NN=Cc1ccc(OC(=O)COc2cc(Cl)c(Cl)cc2Cl)cn1,49.8% (active)
9,CCc1ccc(-n2c(SCc3cc(=O)n4cc(Br)ccc4n3)nc3[nH]ncc3c2=O)cc1,24%
10,O=C(NCCCO)/C(=C\C=C\c1ccccc1)NC(=O)c1ccccc1Cl,34.7% (active)
11,O=C(Cc1ccccn1)c1ccc(O)cc1O,33.6% (active)
12,O=C(CNC(=O)C(c1ccccc1)c1ccccc1)N/N=C\c1ccc2c(c1)OCO2,6.25%
13,O=C(O)CCn1cc(/C=C/C(=O)c2ccc(Cl)cc2)c(-c2cccc(Br)c2)n1,43.8% (active)
14,NC(=O)CSc1nnc(NC(=O)c2ccc(Br)o2)s1,32.8% (active)
15,CN(C(=O)CN1C(=O)S/C(=C\c2ccccc2F)C1=O)C1CCS(=O)(=O)C1 (stereo not drawn),9.17%
16,CCOc1ccc(-n2c(SCC(=O)OC)nc3sc4c(c3c2=O)CCN(C)C4)cc1,22.9%
17,CN1CCN(C(=O)/C(=C\c2cccs2)NC(=O)c2cccs2)CC1,30.9% (active)
18,C=C1C2C[C@H](O)C(C)(C)[C@@]2(O)[C@H](O)C[C@]23C[C@@](C)(O)[C@H](CC[C@H]12)[C@H]3O (stereo partly drawn),5.18%
19,Cc1nnc(NC(=O)CCC(=O)N2CCC(C)CC2)s1,-8.68%
20,CC(C)CNC(=O)C(=O)NCC(c1ccc2c(c1)OCO2)N1CCOCC1 (stereo not drawn),-0.84%
21,CCc1nnc(NC(=O)c2ccco2)s1,15.9%
22,Cc1c(-c2nn(C)c(=O)c3ccccc23)oc2ccc(F)cc2c1=O,18%
23,CC(C)(C)n1nnnc1C(c1ccccc1F)N1CCN(C(=O)c2ccco2)CC1 (stereo not drawn),-4.67%
24,CC1C(=O)Nc2ccccc2N1C(=O)c1c(F)cccc1F (stereo not drawn),-1.38%

row,SMILES,inhibition
1,O=c1c(Cl)c(NCc2ccc(F)cc2Cl)cnn1C12CC3CC(CC(C3)C1)C2,-9.45%
2,CCn1c(SCC(=O)NC2CC2)nnc1-c1ccccc1OC,-0.34%
3,CCOC(=O)c1nc(Nc2ccc(C(=O)OC)cc2)c2ccccc2n1,33.2% (active)
4,O=C(Nc1cnccn1)c1cccnc1,-10.2%
5,COc1ccc(CN2CCCC(C(=O)N3CCCCC3)C2)cc1 (stereo not drawn),4.14%
6,COc1ccc(/C=C(/NC(=O)c2ccc(C)cc2)c2nc3ccccc3[nH]2)cc1OC,46.6% (active)
7,CC(C)OCCCNC(=O)CNC(=O)c1cccs1,3.27%
8,CC(C)=CCCC(C)CN1CCC(n2nccc2NC(=O)c2ccccc2)CC1 (stereo not drawn),-14.4%
9,CC(=O)n1cc([C@@H]2C=C(C(=O)N3CCN(Cc4ccc5c(c4)OCO5)CC3)O[C@H](OCc3ccc(CO)cc3)C2)c2ccccc21,-1.76%
10,O=C(NCc1nnc(SCC(=O)N2CCCc3ccccc32)o1)c1ccccc1F,11.2%
11,Cn1c(=O)[nH]c(=O)c2c1nc(NCCCn1ccnc1)n2Cc1cccc(Br)c1,33.2% (active)
12,Cc1ccc(OCC(=O)NCCCNC(=O)c2cccnc2)cc1C,-5.28%
13,Cc1csc(Nc2ccc(Cl)cc2)[n+]1-c1ccc(Cl)cc1,2.24%
14,COc1cc(/C=C/C(=O)OCC(=O)N2CCOCC2)ccc1OCC#N,5.68%
15,Nc1cc(C(=O)N2CCN(c3ccccc3Cl)CC2)ccc1N1CC2CC(C1)c1cccc(=O)n1C2 (stereo not drawn),8.04%
16,Cc1ccc(S(=O)(=O)N2CCOCC2)cc1C(=O)OC1CCCCC1=O (stereo not drawn),-12.1%
17,O=C1N(Cc2ccc3c(c2)OCO3)c2ccccc2C1(O)c1c[nH]c2ccccc12 (stereo not drawn),7.18%
18,COCCCN1C(=O)C(=O)/C(=C(/O)c2ccc(S(=O)(=O)N3CCOCC3)cc2)C1c1ccc(F)cc1 (stereo not drawn),31% (active)
19,COc1ccc(Nc2cc(Sc3ccc(OC)cc3)ncn2)cc1,-3.81%
20,CCn1cc(/C=C(\NC(=O)c2cc(OC)c(OC)c(OC)c2)C(=O)N2CCN(C)CC2)c2ccccc21,27.5%
21,COc1ccc2c(c1)c(C(=O)N/N=C/c1cccs1)c(C)n2C,38.7% (active)
22,Cc1ccc(/C=N/NC(=O)Cn2ccc(C(F)(F)F)n2)o1,7.37%
23,CCOc1ccc(C(C(=O)NCCOC)N(CCOC)C(=O)CCC(=O)Nc2ccccn2)cc1 (stereo not drawn),5.17%
24,COc1ccc(C(=O)Nc2ccc(C3(C#N)CCCC3)cc2)cc1OC,9.36%

row,SMILES,inhibition
1,C/C(=C(\C#N)C(=O)NCCCN1CCOCC1)N(C)C,7.8%
2,Cc1cccc2nc(CNc3ccc(F)cc3)cn12,10.8%
3,CSCC[C@H](NC(=O)OC(C)(C)C)C(=O)N/N=C/c1cc2ccc(C)cc2nc1Cl,14.8%
4,COc1ccc(CCNC2=CC(=O)CC(C)(C)C2)cc1,4.76%
5,CCOc1cc(/C=C2\SC(N3CCCC(C)C3)=NC2=O)ccc1O (stereo not drawn),14.5%
6,O=C(O)c1ccc2c(=O)n3c(nc2c1)/C(=C/c1ccc(Cl)c([N+](=O)[O-])c1)CC3,-3.69%
7,CCOc1nc(OCC)nc(-n2cc(-c3ccccc3)nn2)n1,-5.88%
8,CCN(CC)CCNc1nc(-c2ccc(OC(F)F)cc2)c(C)s1,2.11%
9,Cc1ccc(/C=N/NC(=S)NC2CCCCC2)o1,32.4% (active)
10,COc1ccc(C(=O)NCC2CCCCC2)cc1S(=O)(=O)N1CCCC1,1.39%
11,Nc1nc(Nc2ccccc2)nc(NCCO)c1[N+](=O)[O-],39.5% (active)
12,Cc1cc(NCc2ccco2)n2c(nc3ccccc32)c1C#N,8.76%
13,CCOc1ccc(C(=O)NCC(=O)N2CCCCCCC2)cc1OCC,-2.14%
14,Cc1ccc2c(O)c(Cc3ccccc3)c(=O)[nH]c2n1,12.7%
15,COc1ccccc1-n1c(O)c(C=NC2CC2)c(=O)[nH]c1=O,-4.18%
16,C=CCc1cccc2cc(C(=O)OCC)c(=O)oc12,10.2%
17,Cc1ccccc1-n1c(C)cc(/C=N/NC(=O)c2ccc(CN3CCOCC3)cc2)c1C,18.1%
18,COc1ccc(N2CCN(C(=O)CNS(=O)(=O)c3ccc(C)c(C)c3)CC2)cc1,10.1%
19,CC(Sc1nc2cc(Cl)ccc2s1)C(=O)Nc1ccc2c(c1)OCO2 (stereo not drawn),5.49%
20,CCCN(CC(=O)Nc1ccccc1C)C(=O)c1ccc2[nH]c3c(c2c1)CC(C)CC3 (stereo not drawn),18.2%
21,COc1cccc(Nc2ncccc2C(=O)O)c1,11.1%
22,COc1cc(-c2n[nH]c(=S)n2Cc2ccccc2)cc(OC)c1OC,3.29%
23,COCCNC(=S)N/N=C/c1c(C)[nH]c2ccccc12,31% (active)
24,COc1ccccc1-n1ccnc(SCC(=O)NC2CCCCC2)c1=O,7.32%

row,SMILES,inhibition
1,COc1ccc(CN2CCCCC2C)cc1OC (stereo not drawn),7.17%
2,Cc1ccc(/C=N/NC(=S)Nc2cccc(S(=O)(=O)N(C)C)c2)o1,55.8% (active)
3,CC1CCN(C(=O)c2ccc(S(=O)(=O)Cc3cc(F)ccc3F)c([N+](=O)[O-])c2)CC1,2.21%
4,Cc1nnc(Sc2nc3c(c(=O)[nH]c(=O)n3C)n2Cc2ccccc2)s1,3.35%
5,N#CC1=C(N)N(c2ccc(F)cc2)C(=O)C1,4.15%
6,COc1ccc(/C=N/Nc2cc(N3CCOCC3)nc(C)n2)c(OC)c1,68.5% (active)
7,Cc1cc(C)c2nc3nc(C)cc(C)c3c(N)c2c1,4.65%
8,COC(=O)Cn1c(O)c(N=NC(=O)OC)c2ccccc21,31.6% (active)
9,COc1cc(C(F)(F)F)nc2c(Br)c(C(C)(C)C)nn12,11.5%
10,CCOC(=O)c1cc2cc(C)ccc2[nH]1,8.07%
11,CC(=O)C1=C(C)NC2=C(C(=O)CC(C)(C)C2)C1C (stereo not drawn),0.31%
12,CC(NC(=O)c1ccc(Cl)cc1)C(=O)N1CCCCC1 (stereo not drawn),8.65%
13,CC(C)OC(=O)c1ccc(COc2ccc3ccc(=O)oc3c2)o1,6.9%
14,CCOC(=O)c1c(/N=C/c2cc(C)ccc2O)sc2c1CCC2,9.89%
15,CCN(/N=C/c1ccccc1)c1cc(=O)n(C)c(=O)[nH]1,36.7% (active)
16,CCC(C)Sc1nc2c(cnn2-c2ccc(F)cc2)c(=O)[nH]1 (stereo not drawn),8.15%
17,OCCNc1nc2ccccc2n1-c1ncnc2sc3c(c12)CCC3,7.12%
18,CN1C(c2ccc(F)cc2)=CS/C1=C(/C#N)c1nnc2n1-c1ccccc1SC2,18.8%
19,O=C1/C(=C\c2ccc3c(c2)OCO3)N2CCC1CC2,33.3% (active)
20,O=C(/C=C/Nc1ccccc1)c1cnc(-c2ccccc2)s1,3.77%
21,CCOc1ccc(/C=C(/NC(=O)c2ccccc2)C(=O)NCCC(=O)O)cc1,0.32%
